“And” between values parts separate entries of the source, which are not always exact repeats. Equal entries are not always repeated. Inconclusive results are not listed. Entries that show only a call come without a potency. More than one record can exist for a structure, and the calls need not agree. The source made the active and inactive calls. The call rests on the fitted dose curve; in most records, active means well fitted curve in the direction sought with a large enough effect in the repeat runs; inconclusive means weak or mixed curves; inactive means no such curve, though single readings can be large; an effect the other way counts as inactive or inconclusive.
Experiments:
[1] = A CellTox Green Cytotoxicity Assay to monitor cytotoxicity in HEK293 cells - 32 hour (AID 1224881); further: nearly all actives have a fitted effect of over 40% in size; further: potency means the concentration at half of the fitted maximal effect
Procedure, shortened: (§1)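 HEK293 cells premixed with CellTox Green dye were seeded at 600 cells/well and left 5 h at 37 C/5% CO2 before pin transfer of 23 nL compound in DMSO. Fluorescence from dye bound to dead-cell DNA was read during 40 h treatment.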

[2] = A CellTox Green Cytotoxicity Assay to monitor cytotoxicity in HepG2 cells - 0 hour (AID 1224882); further: nearly all actives have a fitted effect of over 35% in size
Procedure, shortened: (§2)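 HepG2 cells were seeded together with the CellTox Green dye at 600 cells/well, left 5 h at 37 C/5% CO2, then given compounds in DMSO. Fluorescence from dye bound to dead-cell DNA was read repeatedly over 40 h of treatment at 37 C.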

[3] = A CellTox Green Cytotoxicity Assay to monitor cytotoxicity in HepG2 cells - 32 hour (AID 1224883); further: nearly all actives have a fitted effect of over 50% in size; further: potency means the concentration at half of the fitted maximal effect
Procedure, shortened: as §2

[4] = A CellTox Green Cytotoxicity Assay to monitor cytotoxicity in HEK293 cells - 8 hour (AID 1224884); further: nearly all actives have a fitted effect of over 35% in size; further: potency means the concentration at half of the fitted maximal effect
Procedure, shortened: as §1

[5] = qHTS RealTime-Glo MT Cell Viability Assay in HepG2 cells - 16 hour (AID 1224885); further: nearly all actives have a fitted effect of over 50% in size; further: potency means the concentration at half of the fitted maximal effect
Procedure, shortened: (§3)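 Cells + NanoLuc/prosubstrate dispensed (600 cells/well) → 5 h at 37 C/5% CO2 → compounds in DMSO transferred → 40 h incubation at 37 C, luminescence read at 0, 8, 16, 24, 32, 40 h.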

[6] = qHTS RealTime-Glo MT Cell Viability Assay in HEK293 cells - 24 hour (AID 1224886); further: nearly all actives have a fitted effect of over 50% in size; further: potency means the concentration at half of the fitted maximal effect
Procedure, shortened: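 Tox21 10K qHTS, HEK293, 600 cells/well, RealTime-Glo reagent co-dispensed with cells; 5 h preincubation, compound by pintool, 37 C, luminescence at 0–40 h.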

[7] = qHTS RealTime-Glo MT Cell Viability Assay in HEK293 cells - 8 hour (AID 1224887); further: nearly all actives have a fitted effect of over 50% in size; further: potency means the concentration at half of the fitted maximal effect
Procedure, shortened: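 HEK293 cells mixed with RealTime-Glo reagents (NanoLuc plus cell-permeant prosubstrate) at 600 cells/well, preincubated 5 h at 37 C/5% CO2, then given 23 nL compound in DMSO. Nonlytic luminescence from viable cells was read at 0, 8, 16, 24, 32 and 40 h.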

[8] = qHTS RealTime-Glo MT Cell Viability Assay in HepG2 cells - 0 hour (AID 1224889); further: nearly all actives have a fitted effect of over 50% in size; further: potency means the concentration at half of the fitted maximal effect
Procedure, shortened: as §3

[9] = A CellTox Green Cytotoxicity Assay to monitor cytotoxicity in HepG2 cells - 8 hour (AID 1224890); further: nearly all actives have a fitted effect of over 45% in size; further: potency means the concentration at half of the fitted maximal effect
Procedure, shortened: as §2

[10] = A CellTox Green Cytotoxicity Assay to monitor cytotoxicity in HEK293 cells - 16 hour (AID 1224888); further: nearly all actives have a fitted effect of over 35% in size; further: potency means the concentration at half of the fitted maximal effect
Procedure, shortened: as §1

SMILES | Potency [1] | Potency [2] | Potency [3] | Potency [4] | Potency [5] | Potency [6] | Potency [7] | Potency [8] | Potency [9] | Potency [10]
O=C1NS(=O)(=O)c2ccccc21 | inactive | inactive | inactive | inactive | inactive | inactive | inactive | inactive | inactive | –
CCOc1ccc(NC(C)=O)cc1 | inactive | inactive | inactive | inactive | inactive | inactive and 21.9 µM (active) | inactive | inactive | inactive | inactive
CCCCCCc1ccc(O)cc1O | 49.1 µM (active) and 49 µM (active) and inactive | inactive | 49.1 µM (active) and 38.9 µM (active) and 21.3 µM (active) | inactive | inactive | 19.6 µM (active) and 11 µM (active) | 15.5 µM (active) and 9.77 µM (active) | inactive | inactive and 49 µM (active) | inactive
Cc1cn([C@H]2C=C[C@@H](CO)O2)c(=O)[nH]c1=O | inactive | inactive | inactive | inactive | inactive | inactive | inactive | inactive | inactive | inactive
CC(=O)CCC(=O)O | inactive | inactive | inactive | inactive | inactive | inactive | inactive | inactive | inactive | inactive
CC1(C)O[C@@H]2C[C@H]3[C@@H]4CCC5=CC(=O)C=C[C@]5(C)[C@@]4(F)[C@@H](O)C[C@]3(C)[C@]2(C(=O)CO)O1 | inactive and 9.52 µM (active) | inactive | inactive | inactive and 9.52 µM (active) | inactive | inactive | inactive | 22 µM (active) and 12.3 µM (active) | inactive | –
NC(CO)(CO)CO | inactive | inactive | inactive | inactive | inactive | inactive | inactive | inactive | inactive | –
O=C1O[C@H]([C@@H](O)CO)C(O)=C1O | inactive | inactive | inactive | inactive | inactive | inactive | inactive | inactive | inactive | –
NC(=O)n1c(O)c(C(=O)c2cccs2)c2cc(Cl)ccc21 | inactive | inactive | inactive | inactive | inactive | inactive | inactive | – | inactive | inactive
F[B-](F)(F)F | inactive | inactive | inactive | inactive | inactive | inactive | inactive | inactive | inactive | –
O=C1NC(=O)C(c2ccccc2)(c2ccccc2)N1 | inactive and 19 µM (active) | inactive | inactive and 21.3 µM (active) | inactive and 21.3 µM (active) | – | inactive | inactive | inactive | inactive and 23.9 µM (active) | –
Cc1cccc(C)c1 | inactive | inactive | – | inactive | inactive | inactive | inactive | inactive | inactive | inactive
CC12CCC(CC1)C(C)(C)O2 | inactive | inactive | – | inactive | inactive | inactive | inactive | inactive | inactive | –
O=c1[nH]cnc2c1ncn2[C@H]1CC[C@@H](CO)O1 | inactive | inactive | – | inactive | inactive | inactive | inactive | inactive | inactive | –
CN(C)CCOC(c1ccccc1)c1ccccc1 | inactive | inactive | inactive | inactive | – | inactive | inactive | inactive | inactive | inactive
C1CCC(C(CC2CCCCN2)C2CCCCC2)CC1 (stereo not drawn) | 19 µM (active) | inactive | – | 26.8 µM (active) | 8.49 µM (active) | 16.9 µM (active) | 23.9 µM (active) | – | 23.9 µM (active) | 23.9 µM (active)
Cc1cc(=O)oc2cc(O)ccc12 | inactive | inactive | – | inactive | inactive | inactive | inactive | inactive | inactive | inactive
CCc1nc(N)nc(N)c1-c1ccc(Cl)cc1 | inactive | inactive | inactive | inactive | – | inactive | inactive | inactive | inactive | –
CC(=O)Nc1c(I)c(NC(C)=O)c(I)c(C(=O)O)c1I | inactive | inactive | – | inactive | inactive | inactive | inactive | inactive | inactive | –
CCCCC(CC)C(=O)O (stereo not drawn) | inactive | inactive | – | inactive | inactive | inactive | inactive | inactive | inactive | –
COc1ccc(CN(CCN(C)C)c2ccccn2)cc1 | inactive | inactive | inactive | inactive | – | – | – | – | inactive | inactive
